{
  "source": "paper PMC7819943",
  "about": "“Rice protein-binding microarrays: a tool to detect cis-acting elements near promoter regions in rice”",
  "note": "Whole data set: some 35,000 sequences, median “fluorescence intensity (a.u.)” near 10,000, cut for the highest 2% near 52,000. This is one part of a sample in which the highest values are shown more often than they occur.",
  "data": [
    {"target": "T1, OsWOX13 (Oryza sativa, UniProt Q5QMM3 1-267)", "T1 sequence": "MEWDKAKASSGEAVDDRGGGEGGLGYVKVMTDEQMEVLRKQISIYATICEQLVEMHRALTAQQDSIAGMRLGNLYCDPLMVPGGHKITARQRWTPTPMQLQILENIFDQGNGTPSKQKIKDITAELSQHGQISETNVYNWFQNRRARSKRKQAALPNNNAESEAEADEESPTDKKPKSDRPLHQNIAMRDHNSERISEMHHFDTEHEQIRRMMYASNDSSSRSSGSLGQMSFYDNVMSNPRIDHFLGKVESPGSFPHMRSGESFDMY", "assay": "protein-binding microarray (RPBM); PBS, 2% BSA, 51.3 ng/ul salmon testes DNA, 50 uM zinc acetate, 200 nM TF, 25 C, 1 h; high values mean tight binding", "conditions": "protein: recombinant; tags: N-terminal polyhistidine and DsRed monomer fusion (pET32a); label: CyDye5-dUTP incorporated in the synthesized complementary strand; 3' TTTTT single-stranded linker to array surface; dsDNA, one strand shown", "method_in_brief": "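An Axon 4000B scanner gave the binding signal as per-feature fluorescence intensity in arbitrary units. This followed washing of a custom Agilent array that had been incubated for 1 h at 25 °C with 200 nM protein in PBS, 2% BSA, salmon testes DNA and 50 µM zinc acetate. The proteins were transcription factors fused at the N-terminus to polyhistidine and DsRed, expressed in E. coli BL21-CodonPlus and purified on Ni–NTA.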", "values": [
      {"sequence": "ACAATTGAAGATAAATGACAAACCAATAAACCATTTGTTTCGGAGTCACCTAGTGCAG", "binding signal": "5080 fluorescence intensity (a.u.)"},
      {"sequence": "ATAGATAGATTTCTCCATAAGTAATTACATTGTAGGTAGGCGGAGTCACCTAGTGCAG", "binding signal": "28500 fluorescence intensity (a.u.)"},
      {"sequence": "ACTAATCTGATTGTGTCACTTGTGCGATTGATGGAGTTCACGGAGTCACCTAGTGCAG", "binding signal": "23900 fluorescence intensity (a.u.)"},
      {"sequence": "TTCTCTAATTGGTAATTCATGATTAATCACTCCTACTTTACGGAGTCACCTAGTGCAG", "binding signal": "48000 fluorescence intensity (a.u.)"},
      {"sequence": "TTGACTGATTGCACGTCCAACCATAATTTCTTTTCGTCCACGGAGTCACCTAGTGCAG", "binding signal": "58600 fluorescence intensity (a.u.)"},
      {"sequence": "CCCCATCTGTATTTTAAATTTATATCCGCCACTGATTGTACGGAGTCACCTAGTGCAG", "binding signal": "4240 fluorescence intensity (a.u.)"},
      {"sequence": "TGGATTTGTATGTCTTAATTGAAGTTAGGCTATAAATTTGCGGAGTCACCTAGTGCAG", "binding signal": "10300 fluorescence intensity (a.u.)"},
      {"sequence": "GGTGATTAGACCGGTGATCTATACCGGTCAGACCGATAGCCGGAGTCACCTAGTGCAG", "binding signal": "47800 fluorescence intensity (a.u.)"},
      {"sequence": "GTTAATTTTGTTTAATTAATGGTGGAAGCAGCCATCATCACGGAGTCACCTAGTGCAG", "binding signal": "38200 fluorescence intensity (a.u.)"},
      {"sequence": "TGGTCAGATAGCTAGATTGATATCCCTCTCTCTCTCTCACCGGAGTCACCTAGTGCAG", "binding signal": "13900 fluorescence intensity (a.u.)"},
      {"sequence": "TGGTGTAGGGTTATGATTGGATGAGTAGTGGAGGTAGGTACGGAGTCACCTAGTGCAG", "binding signal": "8550 fluorescence intensity (a.u.)"},
      {"sequence": "GCTTAATTGGTTAGTGGACTAGTATATAGTAGTACTGTATCGGAGTCACCTAGTGCAG", "binding signal": "46500 fluorescence intensity (a.u.)"},
      {"sequence": "ATAGATAGATAGATAATAGATAGATAGAAGATAGATAGATCGGAGTCACCTAGTGCAG", "binding signal": "44600 fluorescence intensity (a.u.)"},
      {"sequence": "CCACGCCAATTAGCATCCCACGTTTCGCCTTTGATTGTGGCGGAGTCACCTAGTGCAG", "binding signal": "10600 fluorescence intensity (a.u.)"},
      {"sequence": "CCAAATTAAGTGGAAATTAATTTGCAAGCTGAGAACGATGCGGAGTCACCTAGTGCAG", "binding signal": "55000 fluorescence intensity (a.u.)"},
      {"sequence": "ATCAAATCAATAATTGAATATATTTTCATAATAAATTTGTCGGAGTCACCTAGTGCAG", "binding signal": "29400 fluorescence intensity (a.u.)"},
      {"sequence": "GTCTTCAAATTATATTAGTTATAACTATAGTTCACACAATCGGAGTCACCTAGTGCAG", "binding signal": "4610 fluorescence intensity (a.u.)"},
      {"sequence": "AAACCATTGCAAATTAACTCTCCAAATGGTTTCAGAGACGCGGAGTCACCTAGTGCAG", "binding signal": "4040 fluorescence intensity (a.u.)"},
      {"sequence": "TGTTACTAATTTATTTGGAGGCTTCATGGTTGACCTATTGCGGAGTCACCTAGTGCAG", "binding signal": "3440 fluorescence intensity (a.u.)"},
      {"sequence": "ATTTTGGTTGATTTGTAAACAGAGGGATTAATTTGTGCATCGGAGTCACCTAGTGCAG", "binding signal": "15400 fluorescence intensity (a.u.)"},
      {"sequence": "TAAAACTTAATTAATTATACGTTAATATTACCTCGTTTTGCGGAGTCACCTAGTGCAG", "binding signal": "53900 fluorescence intensity (a.u.)"},
      {"sequence": "ATAATTATTCTGTTAATTAATCAATTATTATCTGGGAATCCGGAGTCACCTAGTGCAG", "binding signal": "63600 fluorescence intensity (a.u.)"},
      {"sequence": "GGTCGATCCATCGATTGATGGATCAATAATGCAAGCAAGCCGGAGTCACCTAGTGCAG", "binding signal": "5030 fluorescence intensity (a.u.)"},
      {"sequence": "AATTAATTAATTAGCAATGCAGCATCGTCGATCATTGACCCGGAGTCACCTAGTGCAG", "binding signal": "62500 fluorescence intensity (a.u.)"},
      {"sequence": "ATTCTGATTGGCAAGTTGGTTATTCCTTTTCTGATTGGTTCGGAGTCACCTAGTGCAG", "binding signal": "60700 fluorescence intensity (a.u.)"},
      {"sequence": "AGACTATTTACAAAACTAATTACATAAATGAAAGCTAACTCGGAGTCACCTAGTGCAG", "binding signal": "5260 fluorescence intensity (a.u.)"},
      {"sequence": "GTGCTCTTGATTGGCACATGAGCCTTGGCGGCGGTGACCTCGGAGTCACCTAGTGCAG", "binding signal": "35600 fluorescence intensity (a.u.)"},
      {"sequence": "TACAACAAATCAATAATACTCAATTTCCATGTAGTTTGATCGGAGTCACCTAGTGCAG", "binding signal": "7890 fluorescence intensity (a.u.)"},
      {"sequence": "GAAATTGAAGATGATGTGACTGAAAAGTTGTGTATATGACCGGAGTCACCTAGTGCAG", "binding signal": "17200 fluorescence intensity (a.u.)"},
      {"sequence": "TAAGTTAAATAACTATTAATTGTGGCCTGTGCTCAGCCTTCGGAGTCACCTAGTGCAG", "binding signal": "9070 fluorescence intensity (a.u.)"},
      {"sequence": "ACTGTAATTTTAATTATATTATTGTTACACTATAATTGCACGGAGTCACCTAGTGCAG", "binding signal": "41800 fluorescence intensity (a.u.)"},
      {"sequence": "AACTAAAATTACATATGTAAATTTAGTTGATATGACATGTCGGAGTCACCTAGTGCAG", "binding signal": "24600 fluorescence intensity (a.u.)"},
      {"sequence": "CCTTAATTGTGGGGCTGACTGCTATTTTCTATATCATGTGCGGAGTCACCTAGTGCAG", "binding signal": "56000 fluorescence intensity (a.u.)"},
      {"sequence": "AAGGATTAGATATGATTCAATCTTTTGGTTCAAAGTTCTTCGGAGTCACCTAGTGCAG", "binding signal": "6590 fluorescence intensity (a.u.)"},
      {"sequence": "TGGCCAAATTCTGTCAATTGCATTTGATGGAGCTGGGCTTCGGAGTCACCTAGTGCAG", "binding signal": "11200 fluorescence intensity (a.u.)"},
      {"sequence": "GATAATTTGAACCATAGATTTATCATTCAAAGGCTATAAACGGAGTCACCTAGTGCAG", "binding signal": "9720 fluorescence intensity (a.u.)"},
      {"sequence": "TTGTAATGGTGAAATCATGTTCAGTTTATTGTCGTACAAACGGAGTCACCTAGTGCAG", "binding signal": "3710 fluorescence intensity (a.u.)"},
      {"sequence": "AGCCCCTAAGCCAATCAATTAGCAGGCATCTTTACTCCTACGGAGTCACCTAGTGCAG", "binding signal": "18500 fluorescence intensity (a.u.)"},
      {"sequence": "CCAGCTTAATTGAGCCTGATTAGCCGAATCCATAATTGTGCGGAGTCACCTAGTGCAG", "binding signal": "63800 fluorescence intensity (a.u.)"},
      {"sequence": "CTTAATTAACACTCGTAAGATTGACAAATAGTTGAATATCCGGAGTCACCTAGTGCAG", "binding signal": "60300 fluorescence intensity (a.u.)"},
      {"sequence": "ATTTGATCTGATTTGATTAATTTTGCATGCACGCGAATGGCGGAGTCACCTAGTGCAG", "binding signal": "61700 fluorescence intensity (a.u.)"},
      {"sequence": "TAATGTGTGTGTATAATTAATTAAGCAGTGAAGTGAATCGCGGAGTCACCTAGTGCAG", "binding signal": "5650 fluorescence intensity (a.u.)"},
      {"sequence": "CTAAAATTACATATGTAATTTAGGCACTTACATATGTAATCGGAGTCACCTAGTGCAG", "binding signal": "19500 fluorescence intensity (a.u.)"},
      {"sequence": "AAGTCTAATTAATCCATCATTAGCAAATGTTTATTGTAGCCGGAGTCACCTAGTGCAG", "binding signal": "26700 fluorescence intensity (a.u.)"},
      {"sequence": "AAACTGTTTTAATAATAGATAGATAGATAGATAGATAGATCGGAGTCACCTAGTGCAG", "binding signal": "18200 fluorescence intensity (a.u.)"},
      {"sequence": "GTTGATGTGATGGAAAATGACTGAAGATTGGATCTAAACTCGGAGTCACCTAGTGCAG", "binding signal": "31100 fluorescence intensity (a.u.)"},
      {"sequence": "GAGCATGATTACTTAAATATTAGCTAATTCTTTCTTTAAACGGAGTCACCTAGTGCAG", "binding signal": "15500 fluorescence intensity (a.u.)"}
    ]}
  ]
}
